# Screens from PubChem BioAssay.
# FBA Mtb inh – inhibits M. tuberculosis FBA enzyme. P9WQA3. purified M. tuberculosis FBA, fluorescence read-out. inhibition, % at 1 µM. 360,000 tested, 2.3% active; in the data active means inhibition above about 27%;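 further: 0% = vehicle and 100% = reference inhibitor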
# Autofluor counter – compound fluorescence in toxin protease inhibitor counterscreen; fluorescence intensity (no concentration beside the values); 360,000 tested, 3.1% active; compound autofluorescence counterscreen, microsphere flow cytometry; active compounds read high; in the data active means fluorescence intensity above about 16000; inconclusive means no clear call, values can overlap the other calls
# Anthrax LF inh2 – anthrax lethal factor protease inhibition; P15917; multiplex microsphere protease cleavage assay, LF; inhibition, % at 10 µM; 360,000 tested, 0.12% active; AID 588501; further: plate controls were buffer without enzyme for full effect and enzyme alone for no effect
# Target sequence (P15917 whole entry, looked up): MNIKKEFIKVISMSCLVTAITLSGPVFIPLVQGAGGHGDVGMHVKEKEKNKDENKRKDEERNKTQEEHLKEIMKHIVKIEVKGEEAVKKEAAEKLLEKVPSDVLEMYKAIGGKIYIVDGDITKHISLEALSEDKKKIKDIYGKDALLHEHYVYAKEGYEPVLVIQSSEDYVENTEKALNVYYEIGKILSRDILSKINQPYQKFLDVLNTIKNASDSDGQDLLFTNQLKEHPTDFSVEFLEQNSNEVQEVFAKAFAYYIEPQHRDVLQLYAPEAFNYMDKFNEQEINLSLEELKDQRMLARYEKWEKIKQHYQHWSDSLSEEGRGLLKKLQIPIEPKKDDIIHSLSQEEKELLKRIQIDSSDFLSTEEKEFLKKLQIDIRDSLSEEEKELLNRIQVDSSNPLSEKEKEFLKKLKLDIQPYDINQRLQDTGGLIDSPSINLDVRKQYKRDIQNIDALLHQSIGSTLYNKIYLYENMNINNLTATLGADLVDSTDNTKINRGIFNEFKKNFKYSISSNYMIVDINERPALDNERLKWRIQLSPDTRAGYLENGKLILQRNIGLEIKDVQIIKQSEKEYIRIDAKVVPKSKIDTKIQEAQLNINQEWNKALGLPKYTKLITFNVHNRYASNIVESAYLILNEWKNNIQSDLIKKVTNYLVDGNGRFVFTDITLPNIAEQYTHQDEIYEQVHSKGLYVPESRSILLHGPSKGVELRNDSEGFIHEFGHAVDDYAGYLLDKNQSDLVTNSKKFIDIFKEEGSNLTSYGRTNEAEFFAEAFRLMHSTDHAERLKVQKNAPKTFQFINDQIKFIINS
# GDH-TPI counter – counter-screen for M. tuberculosis FBA inhibitors: GDH-TPI coupled enzymes. GDH-TPI coupled enzyme counterscreen, NADH absorbance. inhibition, % at 4.8 µM. 360,000 tested, 1.2% active. AID 588335; in the data active means inhibition above about 30%;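 further: 0% = DMSO wells and 100% = wells lacking the enzyme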
# BoNT F protease – inhibitors of Botulinum neurotoxin F light chain protease; Multiplex microsphere protease cleavage assay, flow cytometry; inhibition, % at 10 µM; 360,000 tested, 0.22% active; in the data active means inhibition above about 35%, passing the limit was not always enough; inconclusive means no clear call, values can overlap the other calls; further: plate controls were buffer without enzyme for full effect and enzyme alone for no effect
# BoNT-A LC inh2 – BoNT A light chain protease inhibition | 360,000 tested, 0.17% active | AID 588499 | inhibition, % at 10 µM | multiplex microsphere protease substrate cleavage, flow cytometry; further: plate controls were buffer without enzyme for full effect and enzyme alone for no effect
# Active calls of the source: *; ? = inconclusive; . = no result given. Sampled rows, rich in hits. Any-hit rate of the full collection: about 6.7%. Unless noted, no stated cut-off is given here; in the data, active means inhibition above about 30%; inconclusive means no clear call, values can overlap the other calls; inactive means below that.
SMILES,FBA Mtb inh,Autofluor counter,Anthrax LF inh2,GDH-TPI counter,BoNT F protease,BoNT-A LC inh2
CCn1c(=O)c2ccccc2n2c(SCC(=O)NCc3cccs3)nnc12,4,23072*,-1,-7,-4,-2
c1ccc2c(c1)oc1c(Nc3ccc4c(c3)OCCO4)ncnc12,-2,19956*,-4,18,2,2
Cc1ccc(CNc2cnccn2)cc1,74*,11212,-5,6,-2,0
Cn1c(-c2ccccc2)nc2cnccc21,2,4904,0,20,-1,0
C=CCn1c(SCC(=O)Nc2cc(NC(C)=O)ccc2OC)nnc1-c1ccccn1,0,19382*,0,5,1,?
Cc1sc2nc(CN3CCCC3)nc(N3CCN(S(=O)(=O)c4cccs4)CC3)c2c1C,0,24350*,0,10,-4,?
COc1ccccc1C1C(C(=O)c2cc3ccccc3o2)=C(O)C(=O)N1CCN(C)C (stereo not drawn),2,3317,0,20,9,2
CCN(CC)C1=CC2=CC(=C(C#N)C#N)CCC2CC1 (stereo not drawn),-6,39639*,24,11,62*,-8
COCCCN1C(=O)C(CC(=O)NCc2cccc3ccccc23)CC(C(=O)N2CCOCC2)=C1C (stereo not drawn),0,5644,-6,.,0,0
Cc1ccc(-c2nnc(Nc3ccc(CC(N)=O)cc3)c3ccccc23)cc1S(=O)(=O)NCC1CCCO1 (stereo not drawn),4,.,.,32*,.,.
FC(F)(F)c1nc(-c2cccnc2)ncc1-c1nnnn1-c1ccccc1,-5,6969,-12,-2,-10,0
CCc1ccc(-c2cnc3nc[nH]c(=O)c3n2)cc1,135*,4077,0,6,?,-3
CCN(CC)C(=O)Oc1ccc2c(=O)c(-c3ccc(OC)cc3)c(C)oc2c1,-1,11201,-1,15,-8,0
CCOc1ccc(C(=O)Nc2nnc(NC(=S)Nc3ccccc3)s2)cc1,-2,5307,2,40*,-7,-2
CN(C)/C=C/C(=O)c1ccccc1,-7,3339,-5,49*,4,2
COc1ccc(N2CCN(Cc3nc(-c4ccc(Cl)cc4Cl)no3)CC2)cc1,0,20566*,-6,-2,-7,-2
Cc1ccc(/C=N/N=C/c2ccc(C)s2)s1,1,2649,0,18,2,0
Cc1ccc2c(c1)N(CC(=O)N1CCc3ccccc3C1)C(=O)CO2,4,21837*,-2,-2,0,1
CCOC(=O)Cc1csc(NC(=O)c2c(C)noc2C)n1,2,4343,2,0,-3,1
CN1CC(=O)N(CC(=O)Nc2ccc(N(C)C)cc2)c2ccccc2C1=O,-1,2971,1,-3,-10,0
CC1CC1C(=O)OCC(=O)NCc1ccccc1 (stereo not drawn),0,.,.,3,.,.
C=CCc1c(C)nc(C)nc1N/N=C/c1ccc(N(C)C)cc1,13,2290,0,50*,-13,0
Cc1c(C(=O)O)oc2c1/C(=N\O)CCC2,2,2344,0,2,3,0
CC(C)OC(=O)C(C#N)c1nc2ccccc2nc1N1CCCC1 (stereo not drawn),5,3598,-2,12,-1,6
CC(C)NS(=O)(=O)c1ccc(N2C(=O)c3ccccc3C2=O)cc1,0,19293*,-3,-7,4,3
SMILES,FBA Mtb inh,Autofluor counter,Anthrax LF inh2,GDH-TPI counter,BoNT F protease,BoNT-A LC inh2
Cc1cc(C)c2c(=O)[nH]c(SCC(=O)N3CCCCC3)nc2n1,6,21909*,-2,3,7,2
Cc1cc(C)c2c(NC(=S)Nc3ccccc3)n[nH]c2n1,0,4441,-4,6,-8,-2
Cc1cccc(NC(=S)N(C)C2(c3ccccc3Cl)CCCCC2=O)c1 (stereo not drawn),4,22871*,-1,-2,0,2
O=C(Nc1ccc(N2CCOCC2)cc1)C1CCN(S(=O)(=O)c2cccc(C(F)(F)F)c2)CC1,1,2940,-3,15,0,0
Cc1ccc2[nH]c(=O)c(CN(CCCN(C)C)C(=O)Nc3ccc(F)cc3)cc2c1,-5,3226,-2,4,3,0
CN(C(=O)CSC1=NCCS1)c1ccccc1,-1,2425,-1,2,-9,0
CC1(C)CC(=O)c2c(oc3cc(O)c(O)cc23)C1,-4,17024*,-1,16,-3,-2
CC(C)Nc1nc(NC(C)C)nc(N(C)N)n1,0,4230,-4,1,-13,-3
COC(=O)C1(C)CCc2cc(OC)ccc2C1=O (stereo not drawn),-1,2375,2,-5,-2,0
COc1cc(NC(=O)c2ccc(C)cc2C)ccc1NC(=O)c1cccs1,1,2865,6,12,10,1
CCOC(=O)c1cc(-c2ccc(N)cc2)sc1N,-3,18171*,-3,23,2,10
Cc1ccc(C(=O)O/N=C2\CC3CCC2(C)C3(C)C)cc1 (stereo not drawn),-1,21254*,-3,10,1,?
O=C(O)c1ccc(N/N=C/C(Br)=C/c2ccccc2)cc1,1,3416,6,66*,-3,0
COc1ccc2nc(NC(=O)c3ccc4ncsc4c3)sc2c1,9,4582,0,18,-4,-1
O=S(=O)(CCSc1ccccn1)c1nc2ccccc2s1,1,23137*,3,6,-3,-1
CCn1c(COc2ccc(=O)n(-c3ccccc3)n2)nnc1SCc1ccccc1,0,21225*,-1,7,-5,-2
O=C(N/N=C/C=C/c1ccccc1)c1cccc(Br)c1,-6,13299,-2,65*,-7,0
CN(C)c1ccc(C(=O)c2ccc(N(C)C)c3ccccc23)cc1,-1,3367,-3,34*,-6,2
O=C(COc1ccccc1Br)NCc1ccccn1,1,22895*,-1,7,1,0
COc1cccc(-c2nc(CS(=O)(=O)CC(=O)NCc3ccc(Cl)cc3)c(C)o2)c1,0,5612,-6,9,-3,-1
CC1(C)CCC(=O)c2ccccc21,1,2980,-3,3,-7,0
COc1ccc(N=CC2=C(O)CCCC2=O)cc1,-2,3237,-6,37*,-4,0
CCOc1ccccc1NC(=O)C(C)N1C(=O)c2ccccc2S1(=O)=O (stereo not drawn),5,4945,5,5,0,4
CC(Oc1ccccc1F)C(=O)NNC(=O)Cc1ccc(S(=O)(=O)N2CCOCC2)s1 (stereo not drawn),0,6061,109*,0,86*,100*
CC(C)C[C@@H](CN1CCC[C@@H]1CN1C(=O)C(=O)NC[C@@H]1Cc1ccccc1)N1C[C@H](Cc2ccc(O)cc2)N(CCc2ccccc2)C(=O)C1=O,-1,3744,-6,5,-4,0
CCOC(=O)N1CCN(S(=O)(=O)c2ccc3[nH]cc(C(=O)O)c(=O)c3c2)CC1,1,4183,4,9,14,1
C[C@H](NC(=O)c1[nH]cnc1C(=O)Nc1ccccc1)C(=O)OC(C)(C)C,2,2906,-12,13,-1,-1
COC(=O)c1ccc2c(c1)NC1=C(C(=O)CC(C)(C)C1)C(c1ccncc1)N2 (stereo not drawn),0,11033,3,31*,9,2
CCOC(=O)c1cc(NC(=O)C2C3C=CC(O3)C2C(=O)O)cc(C(=O)OCC)c1 (stereo not drawn),16,3494,-10,9,-13,-3
COc1ccc(-c2nc3c(n2O)CCc2c-3no[n+]2[O-])cc1,-3,4009,-9,41*,-11,0
